# Measurements taken from PubChem BioAssay (Tox21).
# Results filed as inconclusive are left out. Unmarked numbers belong to inactive results. Calls come from the whole dose curve; as a rule, active = well fitted inhibition curve with a large enough effect in the signal ratio in the repeat runs (not every such curve was filed as active); inconclusive = weak or mixed curves, or effect the other way; inactive = no such curve, though single readings can be large or run the other way; the % refers to the signal ratio.
# Molecular target: Peroxisome proliferator-activated receptor delta (Homo sapiens) (UniProt Q03181)
# Sequence (Q03181 whole entry, looked up): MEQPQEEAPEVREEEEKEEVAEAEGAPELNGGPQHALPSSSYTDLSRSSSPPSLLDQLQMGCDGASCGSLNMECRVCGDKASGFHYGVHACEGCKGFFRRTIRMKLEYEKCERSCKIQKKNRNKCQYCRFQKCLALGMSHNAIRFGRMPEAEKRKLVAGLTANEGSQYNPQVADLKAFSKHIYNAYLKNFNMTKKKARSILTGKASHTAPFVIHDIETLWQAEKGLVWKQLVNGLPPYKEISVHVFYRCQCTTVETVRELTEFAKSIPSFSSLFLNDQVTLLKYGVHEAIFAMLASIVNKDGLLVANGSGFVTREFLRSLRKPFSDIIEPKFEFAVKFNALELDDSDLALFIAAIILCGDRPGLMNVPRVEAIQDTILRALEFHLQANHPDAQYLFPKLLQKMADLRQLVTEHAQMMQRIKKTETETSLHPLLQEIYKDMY
# Test: qHTS assay to identify small molecule antagonists of the peroxisome proliferator-activated receptor delta (PPARd) signaling pathway (AID 743215);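 note: cells stimulated with agonist L165041 at 300 nM final during compound exposure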
# Conditions: HEK293H PPARd-UAS-bla, beta-lactamase FRET ratio, antagonist, 17 h; series mostly up to 62 µM; ratio activity, negative = inhibition: at the top concentration
# Source text: U.S. Tox21 Program National Center for Advancing Translational Sciences [NCATS] NIH Chemical Genomics Center [NCGC] U.S. Environmental Protection Agency [EPA] National Institutes of Environmental Health Sciences [NIEHS] National Toxicology Program [NTP] U.S. Food and Drug Administration [FDA] Tox21 Assay Overview: The peroxisome proliferator-activated receptors (PPARs) are lipid-activated transcription factors of the nuclear receptor superfamily with three distinct subtypes namely PPAR alpha, PPAR delta (PPARd) and PPAR gamma. All these subtypes heterodimerizes with Retinoid X receptor (RXR) and have different physiological functions. […] To identify the compounds that inhibit PPAR-delta signaling, GeneBLAzer PPAR delta UAS-bla HEK293H cell line (Invitrogen, Carlsbad, CA, USA) containing a beta-lactamase reporter gene under the control of an Upstream Activator Sequence (UAS) was used to screen the Tox21 compound library.
# Tox21 Assay Protocol Summary: PPARd-bla cells were dispensed at 3000 cells/5uL/well in 1536-well black wall/clear bottom plates using a Multidrop Combi (Thermo Fisher Scientific, Waltham, MA) dispenser. After the assay plates were incubated at 37 C and 5% CO2 for 5 h, 23 nL of compounds dissolved in DMSO, positive controls or DMSO only was transferred to the assay plate by a Pintool station (Kalypsys, San Diego, CA), followed by addition of 1ul L165041 (300 nM, final concentration in the wells). The assay plates were incubated at 37 C for 17 h, and then 1 uL of LiveBLAzerTM B/G FRET substrate was added using a Bioraptr Flying Reagent Dispenser (FRD) workstation (Beckman Coulter, Indianapolis, IN, USA). The assay plates were incubated at room temperature for 2 h and fluorescence intensity was measured by an Envision plate reader (PerkinElmer, Shelton, CT).
# % is set by controls: 0 for no effect and ±100 for the full control effect.
row,SMILES,"ratio activity, negative = inhibition"
1,O=c1[nH]c2ccccc2c(=O)n1CCCl,-1.46%
2,Nc1nc(F)nc2c1ncn2[C@@H]1O[C@H](CO)[C@@H](O)[C@@H]1O,0.0324%
3,CCCC(C)CO (stereo not given),0.647%
4,CC(=O)OC(C)(C)C,5.22%
5,CC(=O)NC(Cc1ccccc1)C(=O)O (stereo not given),-6%
6,COc1cccc(Br)c1,9.35%
7,O=C(O)CCNC(=O)c1ccc(N=Nc2ccc(O)c(C(=O)O)c2)cc1,-0.508%
8,Cc1ccccc1C(=O)O,1.12%
9,CC(C)(O)c1ccccc1,-3.24%
10,C(=C(c1ccccc1)c1ccccc1)c1ccccc1,1.56%
11,CC(C)CCCCCCN,6.43%
12,CCCCCN(CCCCC)C(=O)C(CCC(=O)O)NC(=O)c1ccc(Cl)c(Cl)c1 (stereo not given),-6.57%
13,CC(C)COC(=O)C(C)C,-3.25%
14,C=C(C)[C@@H]1CCC2=CC(=O)C[C@@H](C)[C@]2(C)C1,2.54%
15,N#CCc1ccccc1[N+](=O)[O-],-2.48%
16,CNC(=O)c1c(I)c(NC(=O)CCCCC(=O)Nc2c(I)c(C(=O)O)c(I)c(C(=O)NC)c2I)c(I)c(C(=O)O)c1I,-0.352%
17,CC(C)CCCC(C)CCCC(C)CCCCC(C)CCCC(C)CCCC(C)C (stereo not given),-1.3%
18,COc1ccc(COC=O)cc1,1.16%
19,CN1[C@@H]2CC[C@H]1CC(NC(=O)n1c(=O)[nH]c3ccccc31)C2 (stereo not given in full),3.02%
20,O=C(O)/C=C/c1ccc(/C=C/C(=O)O)cc1,-0.427%

row,SMILES,"ratio activity, negative = inhibition"
1,COc1ccc2cc(C=O)ccc2c1,4.69%
2,CSc1nc(NC2CC2)nc(NC(C)(C)C)n1,-0.279%
3,O=C(O)/C=C/c1ccc(Cn2ccnc2)cc1,14.2%
4,CC(C)CCOC(=O)CC(C)C,18.8%
5,CCCOc1ccccc1-c1nc2n[nH]nc2c(=O)[nH]1,-6.42%
6,C=CCSCC1Nc2cc(Cl)c(S(N)(=O)=O)cc2S(=O)(=O)N1 (stereo not given),-2.71%
7,COC(=O)c1ccc(C(=O)OC)c(C(=O)OC)c1,7.8%
8,CC(C)c1cccc(O)c1,0.188% [at 80.4 µM]
9,Cc1ccc(N)cc1[N+](=O)[O-],-13.1% [at 80.4 µM]
10,CCCCCCCCCCCCCCCCCC(=O)OCCCCCCCCCCCCCC(C)C,3.75%
11,CCO[Si](CCCN=C=O)(OCC)OCC,-0.421%
12,COc1ccc(NC(C)=O)cc1,7.73% [at 80.4 µM]
13,NC(=O)CCCCC1CCSS1 (stereo not given),6.16%
14,CCC(=O)Nc1cccc(N)c1,-2.88%
15,Cn1ccc2cc3c(cc21)CCN3C(=O)Nc1cccnc1,-21.2% [at 28.9 µM]
16,C1=C\CC/C=C\CC/C=C\CC/1,8.08%
17,CC1(C)OC(=O)Nc2ccc(Br)cc21,1.18%
18,CC(C=O)Cc1ccc(C(C)C)cc1 (stereo not given),3.59%
19,CN(C)C(=O)Nc1ccccc1,-10.9%
20,O=C(O)c1cccc(C(=O)O)n1,13.2%
